Data: PubChem BioAssay (NCI)
Compounds without any hit were thinned out: in the full panel of roughly 83,000, 20% have a hit.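 How to read the values: 0–100, growth inhibition (40 = 60% inhibited); 0, no net growth; -100 to 0, cell death (-40 = 40% of starting cells died; -100 = all dead).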 A number with no mark means an inactive call. Calls of active or inactive are those of the source. How the source made its calls: active means growth percent below 10; inactive means the rest.

test system: NCI-H522 lung; assay: NCI-60 one-dose screen, 48 h (100 = growth as untreated, 0 = no growth, -100 = all killed); conditions: 10 µM unless noted

Compound | growth
CCOC(=O)c1ccccc1-c1c2ccc(=[N+](C)C)cc-2oc2cc(N(C)C)ccc12 | 14.2%
O=C(Nc1ncc(Cc2cc(C(F)(F)F)ccc2Cl)s1)c1cccs1 | 35.2%
Clc1ccccc1-c1cnn2cc(-c3ccccc3)cnc12 | 77.3%
NC1(CO)COC(c2ccccc2)OC1 (centres undefined) | 87.1%
COc1cc(OC)cc(-c2ccc(-c3ccc(C(=N)N)o3)o2)c1 | 57.6%
CN1CCN(Cc2ccc(NC(=O)c3cncc(C#Cc4cnc5ccc(Cl)nn45)c3)cc2C(F)(F)F)CC1 | -12.8% (active)
NS(=O)(=O)c1ccc(NC(=O)/C(=C\c2ccc(Cl)cc2Cl)NC(=O)c2ccccc2)cc1 | 80.3%
C/C=C(/C)n1cnc2c(Nc3ccccn3)nc(Cl)nc21 | 87.1%
CS(=O)(=O)Nc1cc(-c2ccc3ncc(C#N)c(Nc4ccc(F)c(Cl)c4)c3c2)cnc1Cl | -18.1% (active)
CNC(=O)c1cc(Oc2cccc3nc(NC(=O)Nc4cc(C(F)(F)F)ccc4Cl)ccc23)ccn1 | 94%
CN1CCN(Cc2ccc(NC(=O)c3cncc(C#Cc4cnc(N)c5ccc(F)cc45)c3)cc2C(F)(F)F)CC1 | -81.1% (active)
CCN1CCN(CC(=O)Nc2nc3ccc(NCc4ccc(F)cc4)cc3s2)CC1 | 104%
COc1ccc(NC(=O)Nc2ccc(OCCCCCC(=O)NO)cc2)cc1 | 68.1%
CNC1=CC(=O)c2c(C(=O)OC)c(C)[n+]([O-])c(C)c2C1=O | 23.3%
